Experimental data as given in the OligoGym collection.

Target: DMXL1
Assay: pooled miR-30 sensor sort-seq; sequence = guide strand
Details: shRNA

First: TTGTTTCTGAAAACACTGCTAT
Second: ATTACTTACACATTCTACTTTA
The sensor-assay potency score (higher = more potent) of the first is higher: 0.009 for the first, -0.377 for the second.

Going from TTTCTAAATAGTATCTACTTAA to TTACACATTCTACTTTAGGCAA, the sensor-assay potency score (higher = more potent) rises from -0.599 to -0.183.

Going from TTCTTGAACATCATGACTGGAA to TTCATTTTCATTTAGACTCAGA, the sensor-assay potency score (higher = more potent) falls from -0.0948 to -0.406.

Compared with TAATTCTTGCTTTACCTCCAGG, TAAGTTAAAAGCATTGTGCATT is higher in sensor-assay potency score (higher = more potent): -0.447 for the first, -0.306 for the second.

Compared with TTCGCTAATATATACAACTAAG, TTTAACACTATGACATACTGAT is higher in sensor-assay potency score (higher = more potent): -0.796 for the first, 0.376 for the second.

Compared with TTTGTTTCTGAAAACACTGCTA, TTTCTATTAATGGTAGATCTGG is lower in sensor-assay potency score (higher = more potent): 0.164 for the first, -0.715 for the second.

Going from TTTCATTAAATGAACTTGGGAA to TTGACTGCTTTCACATTTGTTT, the sensor-assay potency score (higher = more potent) falls from 0.382 to -0.678.

Sequence TACATTTCTAAATAGTATCTAC has a sensor-assay potency score (higher = more potent) of -0.076.

Target: DNAJA2
Assay: as above
Details: shRNA

First: AATTATGTTAGGAACTTCCGGT
Second: TCGAGTGCTATCAAATTCCTGA
The sensor-assay potency score (higher = more potent) of the first is lower: -0.0625 for the first, 0.237 for the second.

Going from TATTTCACCACAATCTGACGTC to TTCTTCAGCTCGTTCTCGCTGG, the sensor-assay potency score (higher = more potent) falls from 0.583 to -0.323.

Going from TTGATAGTACTTCATATGCAAA to TTTCATGCCTTTGTCTACGTGG, the sensor-assay potency score (higher = more potent) rises from -1.43 to -0.148.

Compared with TAGAGCTTCAACAAGTCCTATT, TTCAAGAATCTTGACTTCTTTA is higher in sensor-assay potency score (higher = more potent): -0.658 for the first, -0.418 for the second.

Compared with TTTCTTTAAATTTGTCTCCTGC, TATTCCTTGGCTAACTTTCTGT is lower in sensor-assay potency score (higher = more potent): 0.759 for the first, -0.171 for the second.

First: TACCTCATGTTCTTTCTCCTGT
Second: TAGTTCAGAAAGCTTGTCTGGG
The sensor-assay potency score (higher = more potent) of the first is higher: 0.929 for the first, 0.299 for the second.

Target: DNAJB11
Assay: as above
Details: shRNA

Compared with TTTGTGTACAAATCATCTCCTC, TTCACCATAAGTATCGTACTGT is higher in sensor-assay potency score (higher = more potent): -0.115 for the first, 0.409 for the second.

First: TTCGTCGCAGACCACCTCCTGG
Second: TTCGGAACCGTAAATCTCCAGG
The sensor-assay potency score (higher = more potent) of the first is lower: -1.23 for the first, -0.565 for the second.

Compared with TCTATTTCTACTTCCAGCGTTC, TCTTATAGAAATCTCGTCCGGC is higher in sensor-assay potency score (higher = more potent): -0.287 for the first, 0.334 for the second.

First: TTCTTCACCATAAGTATCGTAC
Second: TATTTCTGTCTTGCTGACGAGG
The sensor-assay potency score (higher = more potent) of the first is higher: -0.183 for the first, -1.05 for the second.

First: TTGTGTACAAATCATCTCCTCT
Second: TCTTCCATAGCTTCGCTCCTGG
The sensor-assay potency score (higher = more potent) of the first is lower: -0.302 for the first, -0.0366 for the second.

Going from TTTGTTTCTAACTACTTCCACA to TATACCTTCTGCACTGACCCTT, the sensor-assay potency score (higher = more potent) rises from -0.721 to 0.681.
